Assay results as given in publication PMC5540273 (PLoS ONE, 2017).

Columns and labels:
Conditions in all cases: concentration: 1 μM, replicates: in singlicate; n = 1
[1] = system: RPS6KA5(Kin.Dom.2-C-terminal)
[2] = system: T1, RSK1(Kin.Dom.1-N-terminal)
T1 construct: gene RPS6KA1

[3] = system: T2, RSK1(Kin.Dom.2-C-terminal)
T2 construct: gene RPS6KA1

[4] = system: T3, RSK2(Kin.Dom.1-N-terminal)
T3 construct: gene RPS6KA3

[5] = system: T4, RSK2(Kin.Dom.2-C-terminal)
T4 construct: gene RPS6KA3

[6] = system: T5, RSK3(Kin.Dom.1-N-terminal)
T5 construct: gene RPS6KA2

[7] = system: T6, RSK3(Kin.Dom.2-C-terminal)
T6 construct: gene RPS6KA2

[8] = system: T7, RSK4(Kin.Dom.1-N-terminal)
T7 construct: gene RPS6KA6

[9] = system: T8, RSK4(Kin.Dom.2-C-terminal)
T8 construct: gene RPS6KA6

S6K1 = system: S6K1
SBK1 = system: SBK1
SGK2 = system: SGK2
SGK3 = system: SGK3
SGK = system: SGK
SIK2 = system: SIK2
SIK = system: SIK
SLK = system: SLK
SNARK = system: T9, SNARK
T9 construct: gene NUAK2

SNRK = system: SNRK
SRC = system: SRC
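Note: KINOMEscan kinase panel screen.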

Row | SMILES | %Inh [1] | %Inh [2] | %Inh [3] | %Inh [4] | %Inh [5] | %Inh [6] | %Inh [7] | %Inh [8] | %Inh [9] | %Inh (S6K1) | %Inh (SBK1) | %Inh (SGK2) | %Inh (SGK3) | %Inh (SGK) | %Inh (SIK2) | %Inh (SIK) | %Inh (SLK) | %Inh (SNARK) | %Inh (SNRK) | %Inh (SRC)
1 | NC(=O)c1sc(-n2cnc3ccccc32)cc1OCc1ccccc1F [GSK1024306] | 0% | 0% | 32% | 9% | 31% | 0% | 0% | 0% | 82% | 0% | 21% | 0% | 0% | 4% | 0% | 4% | 63% | 29% | 0% | 14%
2 | COC(=O)c1cccc(NC(=O)NCCNc2ccnc(Nc3ccc(F)cc3)n2)c1 [GSK1379883] | 4% | 30% | 0% | 0% | 0% | 0% | 0% | 0% | 11% | 0% | 3% | 0% | 0% | 0% | 0% | 0% | 4% | 0% | 0% | 0%
3 | CSc1ccc(NC2=C(c3ccccc3Cl)C(=O)NC2=O)cc1 [SB-342411] | 1% | 6% | 15% | 0% | 0% | 1% | 0% | 0% | 0% | 1% | 1% | 0% | 14% | 0% | 5% | 0% | 98.7% | 19% | 0% | 38%
4 | Nc1n[nH]c2nnc(-c3ccccc3)cc12 [SB-517389] | 2% | 28% | 9% | 0% | 76% | 4% | 24% | 0% | 25% | 25% | 10% | 0% | 19% | 0% | 0% | 0% | 0% | 0% | 2% | 0%
5 | COc1ccc(NC(=O)c2ccc(-c3cc(-c4nnc(C)o4)ccc3C)cc2)cc1 [GW595885] | 0% | 17% | 0% | 0% | 0% | 0% | 0% | 0% | 5% | 4% | 26% | 2% | 0% | 1% | 0% | 0% | 10% | 0% | 0% | 0%
6 | COC(=O)c1c(-c2ccccc2)c2cc(Cl)ccc2c(=O)n1Cc1ccc(S(C)(=O)=O)cc1 | 0% | 5% | 11% | 5% | 15% | 9% | 6% | 0% | 8% | 0% | 0% | 0% | 9% | 0% | 9% | 2% | 19% | 18% | 0% | 23%
7 | Clc1cccc(-c2nc(Nc3ccncc3)c3ccccc3n2)c1 [GW873004] | 16% | 0% | 10% | 49% | 40% | 0% | 2% | 0% | 24% | 0% | 0% | 11% | 0% | 6% | 0% | 63% | 43% | 0% | 0% | 0%
8 | O=c1cc(N2CCOCC2)nc2n(Cc3cccc(Cl)c3)ccn12 [GSK2296823] | 7% | 10% | 0% | 21% | 27% | 0% | 0% | 0% | 19% | 0% | 32% | 0% | 13% | 0% | 9% | 0% | 0% | 0% | 5% | 2%
9 | Fc1cccc(COc2ccc(Nc3ncnc4nn5ccccc5c34)cc2Cl)c1 [GW689066] | 0% | 4% | 0% | 0% | 0% | 0% | 0% | 0% | 0% | 0% | 2% | 0% | 0% | 0% | 0% | 0% | 2% | 0% | 0% | 0%
10 | CCc1nc(-c2cccc(N(C)S(=O)(=O)c3ccccc3)c2)c(-c2ccnc(Nc3ccc(N4CCN(C(C)=O)CC4)nc3)n2)s1 [GSK1645895] | 2% | 26% | 24% | 0% | 1% | 8% | 23% | 0% | 20% | 7% | 5% | 0% | 19% | 0% | 0% | 0% | 3% | 23% | 0% | 16%
11 | FC(F)(F)c1ccc(-c2nn3ncccc3c2-c2ccnc(Nc3cccc(C(F)(F)F)c3)n2)cc1 [GW828205] | 3% | 12% | 0% | 0% | 6% | 0% | 0% | 0% | 3% | 0% | 0% | 0% | 18% | 0% | 0% | 47% | 21% | 0% | 0% | 0%
12 | Fc1ccc(Nc2nccc(-c3c(-c4ccc(Cl)cc4)nn4ncccc34)n2)cc1F [GW829058] | 18% | 27% | 10% | 31% | 42% | 6% | 0% | 30% | 0% | 4% | 43% | 17% | 3% | 18% | 0% | 0% | 6% | 0% | 0% | 14%
13 | FC(F)(F)c1ccc(-c2cc(-c3c[nH]nc3-c3ccccn3)ccn2)cc1 [GW599550] | 15% | 20% | 7% | 0% | 2% | 12% | 5% | 0% | 42% | 2% | 8% | 9% | 12% | 0% | 0% | 0% | 23% | 10% | 100% | 3%
14 | Nc1nc(-c2cccnc2)c(-c2ccnc3ccccc23)s1 [GW684083] | 0% | 11% | 22% | 3% | 27% | 8% | 0% | 0% | 79% | 18% | 17% | 9% | 0% | 45% | 0% | 4% | 18% | 0% | 0% | 2%
15 | Nc1nc(-c2ccc3c(N)n[nH]c3c2)cc(N2CCCCC2)n1 [GSK2228768] | 0% | 0% | 0% | 0% | 0% | 15% | 0% | 0% | 0% | 0% | 3% | 0% | 0% | 0% | 0% | 0% | 5% | 0% | 0% | 15%
16 | CC(C)N1CCC(n2cnc(-c3ccc(F)cc3)c2-c2ccnc(N)n2)CC1 [SB-223132] | 0% | 0% | 56% | 3% | 29% | 12% | 4% | 0% | 66% | 0% | 0% | 0% | 0% | 0% | 4% | 14% | 12% | 0% | 0% | 0%
17 | O=C(c1ccc(-c2cc(-c3c[nH]nc3-c3ccccn3)ccn2)cc1)N1CCCC1 [GW792479] | 11% | 4% | 0% | 14% | 39% | 0% | 12% | 0% | 19% | 7% | 0% | 8% | 0% | 0% | 12% | 19% | 3% | 0% | 0% | 17%
18 | CCCc1ccc(S(=O)(=O)NC2CCN(c3ccnc(Nc4ccc(OC)cc4)n3)C2)cc1 (centres unmarked) [GSK1379737] | 7% | 0% | 0% | 2% | 13% | 0% | 0% | 0% | 0% | 16% | 100% | 6% | 0% | 0% | 0% | 0% | 15% | 0% | 0% | 0%
19 | Cc1ccc(O)cc1Nc1cc(C(F)(F)F)nc2ccc(-c3ccncc3)cc12 [GW630823] | 9% | 0% | 0% | 0% | 0% | 0% | 5% | 4% | 14% | 0% | 0% | 3% | 0% | 14% | 11% | 4% | 26% | 0% | 0% | 18%
20 | CCc1nc(-c2cccc(C)c2)c(-c2ccnc(NC(=O)c3ccccc3)c2)s1 | 1% | 0% | 53% | 0% | 39% | 0% | 5% | – | 46% | 0% | 5% | 17% | 0% | 13% | 0% | 25% | 0% | 0% | 19% | 5%
21 | N#Cc1ccc(Oc2ccc(Nc3ncnc4cc[nH]c34)cc2Cl)cc1 | 0% | 20% | 17% | 19% | 0% | 9% | 23% | 16% | 32% | 10% | 27% | 34% | 28% | 31% | 37% | 0% | 7% | 24% | 38% | 3%
